From PubChem BioAssay (Tox21)
Records with an inconclusive call do not appear. Values without a mark were called inactive. Calls follow the shape of the dose curve; as a rule, active = well fitted inhibition curve with a large enough effect in the signal ratio in the repeat runs (not every such curve was filed as active); inconclusive = weak or mixed curves, or effect the other way; inactive = flat fitted curve, though single readings scatter; the % refers to the signal ratio.

Assay: cAMP Responsive Elements (CRE) small molecule antagonists, cell-based qHTS assay (AID 1963591)
Details: CRE-bla HEK293T, beta-lactamase FRET ratio; series mostly up to 92.4 µM; activity change, negative = inhibition: at the top concentration
Excerpt: U.S. Tox21 Program National Center for Advancing Translational Sciences [NCATS] Division of Preclinical Innovation [DPI] U.S. Environmental Protection Agency [EPA] National Institutes of Environmental Health Sciences [NIEHS] National Toxicology Program [NTP] U.S. Food and Drug Administration [FDA] Tox21 Assay Overview: CREB (cyclic-AMP Responsive Element Binding Protein) is a cellular transcription factor. It binds to certain DNA sequences called cAMP Responsive Elements (CRE) and regulates the transcription of the genes. […] This cell line can be used to find agonists/antagonists of the cyclic AMP signaling pathway. The activation of the report gene under culture conditions can be detected by fluorescence intensity. This cell line has been used to screen the Tox21 10K compound library to […].
Tox21 Assay Protocol Summary: CRE-bla Hek 293T cells were suspended in assay medium (DMEM containing 10% dialyzed FBS, 0.1 mM NEAA, 1 mM sodium pyruvate and 25 mM HEPES) and dispensed at 2,000 cells/4 uL /well into 1536-well black wall/clear bottom plates using a Multidrop Combi (ThermoFisher Scientific, Waltham, MA) dispenser. After the assay plates were incubated at 37 C/5% CO2 for 18 hrs, 23 nL of compounds dissolved in DMSO, positive controls or DMSO only was transferred to the assay plate by a pintool workstation (Kalypsys, San Diego, CA), followed by addition of 1 […] uL of 1.25uM NKH477 (0.25 uM as final concentration) in assay medium using a Flying Reagent Dispenser (Aurora Discovery, San Diego, CA). The plates were incubated at 37 C and 5% CO2 for 3 hrs. Then 1 uL of LiveBLAzer B/G FRET substrate (Invitrogen, Carlsbad, CA) was added to each well using Bioraptr Flying Reagent Dispenser (FRD, Aurora Discovery, San Diego, CA). The plates were incubated at room temperature for 2 h.
% is scaled to controls: 0 for no effect and ±100 for the full control effect.

First: CCc1cc(Cc2cc(CC)cc(C(C)(C)C)c2O)c(O)c(C(C)(C)C)c1
Second: CCc1cccc(CC)c1N(COC)C(=O)CS(=O)(=O)O
The “activity change, negative = inhibition” value of the first is higher: 0.072% for the first, -0.321% for the second.

Going from `C=C(C)C(=O)OCC(C)(C)COC(=O)C(=C)C` to `C=CC(=O)OCC[N+](C)(C)C`, the “activity change, negative = inhibition” value falls from 15.3% to 4.74%.

First: CO[Si](CCC1CCC2OC2C1)(OC)OC (stereo not given)
Second: COc1ccc(Nc2ccc(OC)cc2)cc1
The “activity change, negative = inhibition” value of the first is higher: 1.95% for the first, 0.896% for the second.

Going from `O=C(O)c1cccc(Cl)n1` to `Nc1cc(S(=O)(=O)O)ccc1O`, the “activity change, negative = inhibition” value falls from 5.99% to 0.7%.

First: CCCCC/C=C\CCC=O
Second: CCCCCCCCN
The “activity change, negative = inhibition” value of the first is higher: 0.649% for the first, -13.6% for the second.

Going from `O=C1C=CCCC1` to `Cc1cc(=O)[nH]c(=O)[nH]1`, the “activity change, negative = inhibition” value rises from -4.64% to 2.64%.

Going from `CCOC(=O)COc1ccc(C)cc1` to `CC(=O)Nc1ccc(N)cc1`, the “activity change, negative = inhibition” value rises from 0.855% to 1.4%.

Going from `CCCCCCCCCCCCCCCCCC(=O)OCCCCCCCCCCCCCC(C)C` to `Nc1ccc(NC(=O)c2ccc(N)cc2)cc1`, the “activity change, negative = inhibition” value rises from -1.04% to 3.07%.

Going from `C=CS(=O)(=O)O` to `Cc1c(N)cccc1[N+](=O)[O-]`, the “activity change, negative = inhibition” value falls from 0.26% to -0.858%.

Compared with `C1OCOCO1`, `C1CCN(CN2CCCCC2)CC1` is higher in “activity change, negative = inhibition” value: -7.53% for the first, -5.67% for the second.

Going from `C[n+]1ccccc1/C=N/O` to `COCCc1ccccn1`, the “activity change, negative = inhibition” value falls from 11.2% [at 42.4 µM] to 7.12% [at 42.4 µM].

Going from `CC(C)(C)C(=O)Oc1ccc(S(=O)(=O)Nc2ccccc2C(=O)NCC(=O)O)cc1` to `COc1ccc(S(=O)(=O)N2c3ccc(Cl)cc3[C@@](O)(c3ccccc3Cl)[C@H]2C(=O)N2CCC[C@@H]2C(N)=O)cc1OC`, the “activity change, negative = inhibition” value rises from -2.34% [at 42.4 µM] to -1.07% [at 42.4 µM].

First: O=C(CN1CCN(Cc2ccc3c(c2)OCO3)CC1)N1c2ccccc2Sc2ccccc21
Second: O=C(CCCN1CCC(O)(c2ccc(Br)cc2)CC1)c1ccc(F)cc1
The “activity change, negative = inhibition” value of the first is higher: 8.24% [at 42.4 µM] for the first, 4.55% [at 42.4 µM] for the second.

Going from `COc1cc2c(N3CCN(C(=O)Nc4ccc(OC(C)C)cc4)CC3)ncnc2cc1OCCCN1CCCCC1` to `CCC(=O)Nc1ccc(O)cc1`, the “activity change, negative = inhibition” value falls from 13.2% [at 42.4 µM] to -4.9% [at 42.4 µM].

First: C1CCN2C[C@@H]3C[C@@H](CN4CCCC[C@@H]34)[C@H]2C1
Second: NC1CCN(c2cccc(Cl)n2)CC1
The “activity change, negative = inhibition” value of the first is higher: -5.01% [at 42.4 µM] for the first, -6.25% [at 42.4 µM] for the second.

First: CC(C)[C@H](N)C(=O)OCCOCn1cnc2c(=O)[nH]c(N)nc21
Second: CO/N=C(\C(=O)N[C@@H]1C(=O)N2C(C(=O)O)=C(CSc3nc(=O)c(O)nn3C)CS[C@H]12)c1csc(N)n1
The “activity change, negative = inhibition” value of the first is lower: -2.04% [at 42.4 µM] for the first, -0.0122% [at 42.4 µM] for the second.

First: CC(CCc1ccc(O)cc1)NCCc1ccc(O)c(O)c1 (stereo not given)
Second: CC(=O)NC(=O)c1ccccc1O
The “activity change, negative = inhibition” value of the first is higher: 5.18% [at 42.4 µM] for the first, 1.35% [at 42.4 µM] for the second.

First: CCCCCCCCCCCCCCNCCO
Second: O=NN(CCCl)C(=O)NCCCl
The “activity change, negative = inhibition” value of the first is lower: -7.49% [at 42.4 µM] for the first, 4.31% [at 42.4 µM] for the second.

Going from `Cc1ccc(Cl)c(OCC(O)CNC(C)(C)C)c1` (stereo not given) to `Cc1ccc(=O)n(-c2ccccc2)c1`, the “activity change, negative = inhibition” value rises from -9.02% [at 42.4 µM] to 1.13% [at 42.4 µM].

In the case of `O=C(CO)[C@@H](O)[C@H](O)[C@@H](O)CO`, the “activity change, negative = inhibition” value is reported as -4.8% [at 42.4 µM].

Work on `BrC/C=C/CBr` yielded an activity change, negative = inhibition of -2.76% [at 18.9 µM].
